Assay results published in the supplement of paper PMC10849652.
About 7,900 targets were measured; listed, in parts, are those with a hit and a random draw of the rest. About 0.6% of all pairs of compound and target were hits. Values without a mark were called inactive.

Key:
Test in all cases: log2 fold change, soluble protein after heating vs DMSO (PISA); higher = thermal stabilisation; K562 cells, 10 uM, 30 min; active = over 0.2 and 3.5 SD of the protein, either way, in both replicates (recomputed)
[1] = compound: CC[C@@H]1C(=O)N(C)c2cnc(Nc3ccc(C(=O)NC4CCN(C)CC4)cc3OC)nc2N1C1CCCC1
Outline: (§1)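 K562 cells at 2×10^6 cells/mL were exposed to 10 μM compound for 30 min, then aliquots were heated for 3 min across 48°C-58°C, pooled, and extracted in PBS containing 0.5% NP-40 at 4°C. The supernatant after 21,000xg for 90 min was taken as soluble protein and measured by TMTpro 16plex LC-MS/MS with channel sums equalised. Thermal stability is reported relative to control samples, with values from duplicates. Fold changes are given on a log2 scale.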

[2] = compound: CC[C@@H]1C(=O)N(C)c2cnc(Nc3ccc(C(=O)N[C@H]4CC[C@H](N5CCN(CC6CC6)CC5)CC4)cc3OC)nc2N1C(C)C [volasertib]
Outline: as §1

[3] = compound: CC[C@H](C)N1C=C(C2=C(C=C(C=C21)C3=CN=C(C=C3)N4CCNCC4)C(=O)NCC5=C(C=C(NC5=O)C)C)C
Outline: as §1

[4] = compound: CC[C@H](C)[C@@H](C(=O)N[C@@H]([C@@H](C)O)C(=O)N[C@@H](CC(C)C)C(=O)[C@]1(CO1)C)NC(=O)[C@H]([C@@H](C)CC)N(C)C(=O)C [epoxomicin]
Outline: as §1

[5] = compound: CCn1c(C(=O)N(C2CC2)C2CC2)cc2c3c(ncn3C)c(Nc3cc(C)n(C)n3)nc21
Outline: as §1

[6] = compound: CCn1cc(-c2ccnc3[nH]c(-c4cccc(CN(C)C)c4)cc23)c(-c2ccc(NC(=O)N(C)C)cc2)n1
Outline: as §1

[7] = compound: CN(C)CC(=O)Nc1ccc2[nH]c(=O)c3ccccc3c2c1
Outline: as §1

[8] = compound: CN(CCOC1=CC=C(C=C1)C[C@H]2C(=O)NC(=O)S2)C3=CC=CC=N3 (racemic) [rosiglitazone]
Outline: as §1

[9] = compound: CN1C2=C(C3=C1C(=O)N(N=C3)CC4=CC(=CC=C4)N)SC(=C2)S(=O)C
Outline: as §1

[10] = compound: CN1CCC(CNc2ccc3ncc(-c4cccc(OC(F)(F)F)c4)n3n2)CC1
Outline: as §1

Sequence of UniProt Q92544 (Q92544 whole entry, looked up): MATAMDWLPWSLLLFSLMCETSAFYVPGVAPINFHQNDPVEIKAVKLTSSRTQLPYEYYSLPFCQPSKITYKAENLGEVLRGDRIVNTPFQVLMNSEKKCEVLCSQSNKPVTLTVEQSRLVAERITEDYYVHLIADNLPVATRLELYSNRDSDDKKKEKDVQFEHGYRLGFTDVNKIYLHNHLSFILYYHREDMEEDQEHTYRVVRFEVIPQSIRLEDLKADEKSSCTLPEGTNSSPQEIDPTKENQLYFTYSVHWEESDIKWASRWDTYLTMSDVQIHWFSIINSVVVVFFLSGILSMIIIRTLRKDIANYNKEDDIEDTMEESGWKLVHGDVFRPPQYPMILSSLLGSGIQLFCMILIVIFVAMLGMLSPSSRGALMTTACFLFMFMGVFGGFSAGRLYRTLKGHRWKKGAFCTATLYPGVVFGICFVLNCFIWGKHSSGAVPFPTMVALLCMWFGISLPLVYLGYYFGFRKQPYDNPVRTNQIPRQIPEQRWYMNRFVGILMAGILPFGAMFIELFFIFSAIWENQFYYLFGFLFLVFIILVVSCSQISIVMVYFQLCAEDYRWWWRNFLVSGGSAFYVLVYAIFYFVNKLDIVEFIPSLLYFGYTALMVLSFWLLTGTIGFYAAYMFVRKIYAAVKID
Sequence of UniProt P08240 (P08240 whole entry, looked up): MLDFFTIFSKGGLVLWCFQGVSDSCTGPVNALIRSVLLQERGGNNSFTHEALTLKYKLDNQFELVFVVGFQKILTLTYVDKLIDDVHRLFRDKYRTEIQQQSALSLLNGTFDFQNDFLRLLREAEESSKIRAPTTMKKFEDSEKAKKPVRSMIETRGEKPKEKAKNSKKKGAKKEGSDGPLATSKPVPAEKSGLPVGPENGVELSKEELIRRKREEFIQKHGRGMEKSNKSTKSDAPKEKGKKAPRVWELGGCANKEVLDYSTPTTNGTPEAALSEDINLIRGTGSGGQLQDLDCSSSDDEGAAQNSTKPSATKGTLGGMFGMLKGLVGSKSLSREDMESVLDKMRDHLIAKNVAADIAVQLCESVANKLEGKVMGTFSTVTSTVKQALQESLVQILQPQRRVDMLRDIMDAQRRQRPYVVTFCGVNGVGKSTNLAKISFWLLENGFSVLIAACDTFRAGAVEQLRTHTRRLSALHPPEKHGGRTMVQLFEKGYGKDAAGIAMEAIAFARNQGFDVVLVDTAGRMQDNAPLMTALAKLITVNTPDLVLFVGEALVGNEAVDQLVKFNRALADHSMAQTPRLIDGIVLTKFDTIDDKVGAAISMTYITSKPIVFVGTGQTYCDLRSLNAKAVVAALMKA
Sequence of UniProt Q99523 (Q99523 whole entry, looked up): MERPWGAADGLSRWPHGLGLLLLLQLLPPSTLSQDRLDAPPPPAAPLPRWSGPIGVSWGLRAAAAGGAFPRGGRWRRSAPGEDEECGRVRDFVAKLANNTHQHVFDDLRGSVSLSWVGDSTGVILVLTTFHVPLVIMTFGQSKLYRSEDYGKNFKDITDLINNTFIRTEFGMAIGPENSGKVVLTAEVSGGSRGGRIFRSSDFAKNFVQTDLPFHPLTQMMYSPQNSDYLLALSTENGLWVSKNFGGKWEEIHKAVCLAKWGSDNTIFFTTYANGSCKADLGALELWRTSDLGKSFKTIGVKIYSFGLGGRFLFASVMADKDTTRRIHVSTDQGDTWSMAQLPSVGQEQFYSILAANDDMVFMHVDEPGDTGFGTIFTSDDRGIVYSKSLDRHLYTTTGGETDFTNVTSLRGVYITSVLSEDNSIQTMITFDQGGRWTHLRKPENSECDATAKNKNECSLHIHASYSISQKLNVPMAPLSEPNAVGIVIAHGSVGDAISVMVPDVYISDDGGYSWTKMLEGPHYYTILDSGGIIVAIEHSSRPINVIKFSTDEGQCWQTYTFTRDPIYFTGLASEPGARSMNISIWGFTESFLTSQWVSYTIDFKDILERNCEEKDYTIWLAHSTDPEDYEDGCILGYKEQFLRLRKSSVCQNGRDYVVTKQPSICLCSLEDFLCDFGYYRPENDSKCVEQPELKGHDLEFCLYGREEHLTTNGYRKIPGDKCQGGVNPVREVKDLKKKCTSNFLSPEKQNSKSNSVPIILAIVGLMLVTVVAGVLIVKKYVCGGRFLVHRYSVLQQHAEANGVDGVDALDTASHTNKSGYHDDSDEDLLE
Sequence of UniProt Q9Y5W9 (Q9Y5W9 whole entry, looked up): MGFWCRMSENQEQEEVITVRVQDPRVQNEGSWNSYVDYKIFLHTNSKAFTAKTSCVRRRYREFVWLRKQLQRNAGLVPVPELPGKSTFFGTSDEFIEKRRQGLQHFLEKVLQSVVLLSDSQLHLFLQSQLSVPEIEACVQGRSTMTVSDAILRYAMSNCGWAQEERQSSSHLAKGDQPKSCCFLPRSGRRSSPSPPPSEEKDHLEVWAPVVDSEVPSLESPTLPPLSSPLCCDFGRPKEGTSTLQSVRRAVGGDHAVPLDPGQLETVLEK
Sequence of UniProt Q9Y5X3 (Q9Y5X3 whole entry, looked up): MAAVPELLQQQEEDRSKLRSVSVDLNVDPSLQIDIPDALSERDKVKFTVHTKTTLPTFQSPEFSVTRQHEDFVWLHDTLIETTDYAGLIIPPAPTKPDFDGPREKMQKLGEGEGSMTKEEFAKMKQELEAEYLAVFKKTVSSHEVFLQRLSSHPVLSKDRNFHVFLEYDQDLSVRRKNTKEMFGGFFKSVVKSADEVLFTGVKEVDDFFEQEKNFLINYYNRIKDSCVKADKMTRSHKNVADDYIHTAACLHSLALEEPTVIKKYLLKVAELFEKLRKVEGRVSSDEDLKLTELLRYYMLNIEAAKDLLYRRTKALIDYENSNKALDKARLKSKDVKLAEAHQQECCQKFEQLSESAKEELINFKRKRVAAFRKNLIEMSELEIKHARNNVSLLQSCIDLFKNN
Sequence of UniProt Q15005 (Q15005 whole entry, looked up): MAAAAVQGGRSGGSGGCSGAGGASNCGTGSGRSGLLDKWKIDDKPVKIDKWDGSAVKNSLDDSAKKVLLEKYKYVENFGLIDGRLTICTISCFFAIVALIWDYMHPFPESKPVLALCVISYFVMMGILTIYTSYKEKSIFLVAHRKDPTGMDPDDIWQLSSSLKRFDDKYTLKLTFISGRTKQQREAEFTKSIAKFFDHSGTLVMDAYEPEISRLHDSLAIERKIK
Sequence of UniProt Q9BVV7 (Q9BVV7 whole entry, looked up): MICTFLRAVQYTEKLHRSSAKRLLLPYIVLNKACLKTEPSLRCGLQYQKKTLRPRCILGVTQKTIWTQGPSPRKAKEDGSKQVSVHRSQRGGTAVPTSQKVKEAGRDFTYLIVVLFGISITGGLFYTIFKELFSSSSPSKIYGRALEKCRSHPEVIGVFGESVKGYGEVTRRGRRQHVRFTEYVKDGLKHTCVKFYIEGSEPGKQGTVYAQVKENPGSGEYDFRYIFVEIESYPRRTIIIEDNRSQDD
Sequence of UniProt O43615 (O43615 whole entry, looked up): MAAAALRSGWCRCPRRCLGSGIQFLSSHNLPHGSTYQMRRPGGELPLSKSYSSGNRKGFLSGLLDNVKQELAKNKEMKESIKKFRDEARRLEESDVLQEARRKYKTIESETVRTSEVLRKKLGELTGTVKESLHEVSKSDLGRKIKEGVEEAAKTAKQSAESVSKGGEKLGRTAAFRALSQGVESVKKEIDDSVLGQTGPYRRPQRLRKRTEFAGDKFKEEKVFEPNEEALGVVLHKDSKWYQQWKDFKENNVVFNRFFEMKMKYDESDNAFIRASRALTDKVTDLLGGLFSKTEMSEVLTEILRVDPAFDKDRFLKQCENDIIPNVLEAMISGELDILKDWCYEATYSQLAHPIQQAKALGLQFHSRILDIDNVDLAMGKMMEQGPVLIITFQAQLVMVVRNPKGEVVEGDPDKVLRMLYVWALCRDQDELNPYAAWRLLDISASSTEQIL
Sequence of UniProt Q9UMY4 (Q9UMY4 whole entry, looked up): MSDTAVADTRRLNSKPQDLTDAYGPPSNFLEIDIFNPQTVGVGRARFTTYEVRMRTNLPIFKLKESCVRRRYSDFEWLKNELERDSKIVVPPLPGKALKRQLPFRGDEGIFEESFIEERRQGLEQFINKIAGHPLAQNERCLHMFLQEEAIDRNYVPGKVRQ
Sequence of UniProt O95772 (O95772 whole entry, looked up): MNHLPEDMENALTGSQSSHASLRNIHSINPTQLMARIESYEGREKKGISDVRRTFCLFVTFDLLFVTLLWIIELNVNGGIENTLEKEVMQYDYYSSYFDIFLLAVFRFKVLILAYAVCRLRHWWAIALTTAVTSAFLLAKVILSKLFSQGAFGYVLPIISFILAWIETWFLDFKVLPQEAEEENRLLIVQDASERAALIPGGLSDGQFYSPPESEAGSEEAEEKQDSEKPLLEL
Sequence of UniProt Q8NBW4 (Q8NBW4 whole entry, looked up): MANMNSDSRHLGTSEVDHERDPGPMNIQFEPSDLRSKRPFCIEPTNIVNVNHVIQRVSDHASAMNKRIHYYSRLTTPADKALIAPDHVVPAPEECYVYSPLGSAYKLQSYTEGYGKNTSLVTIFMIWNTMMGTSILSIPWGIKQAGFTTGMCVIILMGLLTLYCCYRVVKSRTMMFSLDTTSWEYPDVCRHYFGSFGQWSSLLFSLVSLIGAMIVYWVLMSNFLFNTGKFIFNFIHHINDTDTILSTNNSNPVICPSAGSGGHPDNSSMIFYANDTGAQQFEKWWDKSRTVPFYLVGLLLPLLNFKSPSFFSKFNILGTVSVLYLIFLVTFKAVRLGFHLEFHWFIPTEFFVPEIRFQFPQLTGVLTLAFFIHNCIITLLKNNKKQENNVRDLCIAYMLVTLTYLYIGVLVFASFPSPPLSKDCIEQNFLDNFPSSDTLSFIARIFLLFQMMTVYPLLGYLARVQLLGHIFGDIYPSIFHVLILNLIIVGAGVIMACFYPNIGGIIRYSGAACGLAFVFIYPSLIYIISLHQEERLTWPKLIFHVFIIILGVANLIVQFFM

Target | log2 fold change [1] | log2 fold change [2] | log2 fold change [3] | log2 fold change [4] | log2 fold change [5] | log2 fold change [6] | log2 fold change [7] | log2 fold change [8] | log2 fold change [9] | log2 fold change [10]
SRRM2 (UniProt Q9UQ35) | -0.025 | 0.009 | 0.046 | -0.071 | -0.016 | -0.072 | 0.053 | 0.046 | 0.062 | -0.222
TCERG1 (UniProt O14776) | -0.145 | -0.445 (active) | 0.133 | 0.116 | -0.076 | -0.032 | 0.135 | 0.071 | -0.038 | -0.136
SMARCAD1 isoform 2 (UniProt Q9H4L7) | -0.085 | -0.378 (active) | 0.057 | 0.046 | -0.055 | -0.1 | 0.04 | 0.071 | -0.037 | -0.1
SLC38A9 (UniProt Q8NBW4) | -0.013 | -0.003 | -0.022 | -0.02 | 0.007 | 0.055 | -0.039 | 0.003 | 0.029 | -0.197
SRPRA (UniProt P08240) | -0.116 | -0.107 | 0.007 | 0.02 | -0.07 | -0.036 | 0.032 | -0.002 | -0.055 | 0.009
STARD9 (UniProt Q9P2P6) | -0.024 | 0.238 | -0.029 | 0.022 | 0.064 | 0.008 | 0.075 | 0.015 | 0.507 (active) | -0.098
SPCS2 (UniProt Q15005) | 0.018 | -0.006 | 0.02 | 0.091 | -0.067 | -0.009 | 0.038 | 0.029 | -0.078 | 0.005
THADA (UniProt Q6YHU6) | -0.003 | -0.017 | 0.011 | -0.007 | 0 | 0.057 | 0.051 | 0.076 | -0.019 | -0.146
STAM2 (UniProt O75886) | -0.039 | -0.297 (active) | 0.063 | 0.039 | -0.007 | -0.056 | 0 | 0.022 | -0.033 | -0.128
TFB2M (UniProt Q9H5Q4) | -0.096 | -0.326 (active) | 0.049 | 0.071 | 0 | -0.002 | 0.031 | 0.042 | -0.049 | -0.179
STARD3NL (UniProt O95772) | 0.037 | -0.022 | -0.036 | -0.085 | 0.007 | -0.014 | -0.068 | 0.014 | -0.058 | -0.371 (active)
SMAP2 (UniProt Q8WU79) | -0.054 | -0.3 (active) | 0.131 | 0.056 | -0.015 | -0.009 | 0.008 | 0.073 | -0.021 | 0.015
TELO2 (UniProt Q9Y4R8) | -0.083 | -0.359 (active) | -0.017 | -0.093 | -0.031 | 0.005 | 0.123 | 0.036 | 0.154 | -0.052
SNX12 isoform 1 (UniProt Q9UMY4) | -0.124 | -0.252 (active) | 0.069 | 0.028 | -0.068 | 0.043 | -0.012 | 0.058 | 0.045 | -0.275 (active)
TIMM21 (UniProt Q9BVV7) | -0.133 | -0.286 (active) | 0.034 | -0.041 | 0.029 | -0.028 | -0.025 | 0.05 | -0.044 | -0.227
SORT1 (UniProt Q99523) | -0.984 (active) | -1.34 (active) | -0.013 | 0.032 | -0.028 | 0.007 | 0.003 | 0.008 | -0.028 | -0.582 (active)
TM9SF2 (UniProt Q99805) | -0.57 (active) | -0.621 (active) | -0.008 | -0.034 | 0.033 | -0.017 | 0.018 | -0.052 | -0.01 | -0.182
TIMM44 (UniProt O43615) | -0.412 (active) | -0.57 (active) | -0.004 | 0.057 | -0.006 | -0.091 | 0.012 | 0.036 | -0.056 | -0.886 (active)
SRP72 (UniProt O76094) | -0.093 | -0.518 | 0.119 | 0.001 | -0.104 | -0.034 | 0.03 | 0.047 | 0.119 | -0.168
STXBP5 (UniProt Q5T5C0) | -0.085 | -0.344 (active) | 0.021 | 0.151 | -0.019 | 0.046 | 0.033 | 0.007 | 0.015 | -0.006
SRSF11 (UniProt Q05519) | -0.088 | -0.311 (active) | 0.074 | 0.047 | -0.022 | -0.072 | 0.02 | 0.006 | -0.018 | 0.128
SPAST (UniProt Q9UBP0) | -0.128 | -0.242 | 0.107 | 0.021 | -0.077 | 0.035 | 0.079 | 0.048 | -0.046 | -0.043
SNX11 (UniProt Q9Y5W9) | -0.167 | -0.324 | 0.066 | -0.031 | -0.097 | -0.022 | -0.024 | -0.007 | 0.167 | -0.646 (active)
TGFBI (UniProt Q15582) | -0.089 | -0.211 | -0.044 | -0.33 | -0.026 | 0.068 | -0.128 | 0.118 | 0.171 | -0.142
SREK1 isoform 2 (UniProt Q8WXA9) | -0.122 | -0.22 | 0.037 | -0.021 | 0.021 | -0.098 | -0.029 | 0.015 | 0.026 | -0.035
TM9SF4 (UniProt Q92544) | -0.225 | -0.484 (active) | 0.024 | -0.055 | 0.035 | 0.052 | 0.001 | 0.082 | -0.05 | -0.084
SLC25A36 (UniProt Q96CQ1) | -0.133 | 0.059 | 0.045 | 0.026 | -0.002 | -0.135 | -0.217 | -0.073 | 0.02 | 0.046
SNX5 (UniProt Q9Y5X3) | -0.136 | -0.129 | 0.076 | 0.05 | -0.026 | -0.099 | 0.027 | 0.069 | -0.001 | -0.289 (active)
SPAG9 (UniProt O60271) | -0.039 | -0.168 | 0.046 | 0.028 | -0.014 | 0.02 | 0.02 | 0.043 | -0.009 | -0.203
TBC1D24 (UniProt Q9ULP9) | 0.025 | -0.028 | 0.05 | -0.011 | -0.006 | -0.175 | 0.018 | 0.075 | -0.067 | -0.236
